Data taken from PubChem BioAssay AID1159580 (chemical genetic matrix, 2015).
About 2,000 (36%) of roughly 5,500 compounds were called active. Inconclusive results (about 18%) are left out. No stated cut-off is given here; in the data, active means normalized growth mostly below about 0.91 (no sharp cut-off); inconclusive means no clear call, values can overlap the other calls; inactive means mostly above about 0.92. The list shows a part of the results.

Assay: chemical genetic growth profiling, strain panel (AID 1159580);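 further: tested at 20 µM; growth read once vehicle control cultures reached saturation at 30 °C; 1 = growth at the plate median or of vehicle wells; lower values mean less growth of the strain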
Details: growth OD

Measured: normalized growth

COc1ccc(-c2coc3c(O)c(OC)ccc3c2=O)cc1
inactive: S. cerevisiae deletion strains, locus YKL085W, strain MDH1 (second series), active compounds read low 0.935 | S. cerevisiae deletion strains, locus YKL085W, strain MDH1, active compounds read low 0.935 | S. cerevisiae deletion strains, locus YKL190W, strain CNB1, active compounds read low 0.932 | S. cerevisiae deletion strains, locus YKR026C, strain gcn3, active compounds read low 0.967 | S. cerevisiae deletion strains, locus YKR091W, strain srl3, active compounds read low 0.961 | S. cerevisiae deletion strains, locus YLL001W, strain dnm1, active compounds read low 0.914 | S. cerevisiae deletion strains, locus YLL026W, active compounds read low 0.966 | S. cerevisiae deletion strains, locus YLL041C, strain sdh2, active compounds read low 0.956 | S. cerevisiae deletion strains, locus YLR027C, strain aat2, active compounds read low 0.964 | S. cerevisiae deletion strains, locus YLR058C, strain SHM2, active compounds read low 0.9 | S. cerevisiae deletion strains, locus YLR102C, strain apc9, active compounds read low 0.941 | S. cerevisiae deletion strains, locus YLR113W, strain HOG1, active compounds read low 0.994 | S. cerevisiae deletion strains, locus YLR221C, strain rsa3, active compounds read low 0.957 | S. cerevisiae deletion strains, locus YLR258W, strain gsy2, active compounds read low 0.925 | S. cerevisiae deletion strains, locus YLR342W, strain FKS1 (second series), active compounds read low 0.843 | S. cerevisiae deletion strains, locus YLR342W, strain FKS1, active compounds read low 0.963 | S. cerevisiae deletion strains, locus YLR357W, strain rsc2, active compounds read low 0.899 | S. cerevisiae deletion strains, locus YLR370C, strain arc18, active compounds read low 0.974 | S. cerevisiae deletion strains, locus YLR371W, strain rom2, active compounds read low 0.922 | S. cerevisiae deletion strains, locus YLR384C, strain iki3, active compounds read low 0.989 | S. cerevisiae deletion strains, locus YML016C, strain PPZ1, active compounds read low 0.925 | S. cerevisiae deletion strains, locus YML124C, strain tub3, active compounds read low 0.937 | S. cerevisiae deletion strains, locus YMR058W, strain fet3, active compounds read low 0.952 | S. cerevisiae deletion strains, locus YMR125W, strain sto1, active compounds read low 0.964 | S. cerevisiae deletion strains, locus YMR129W, active compounds read low 0.969 | S. cerevisiae deletion strains, locus YMR231W, strain pep5, active compounds read low 0.987 | S. cerevisiae deletion strains, locus YNL067W, strain RPL9B, active compounds read low 0.959 | S. cerevisiae deletion strains, locus YNL128W, strain TEP1, active compounds read low 0.889 | S. cerevisiae deletion strains, locus YNL183C, strain NPR1, active compounds read low 0.952 | S. cerevisiae deletion strains, locus YNL209W, strain ssb2, active compounds read low 0.948 | S. cerevisiae deletion strains, locus YNL233W, strain BNI4, active compounds read low 0.879 | S. cerevisiae deletion strains, locus YNL248C, strain rpa49, active compounds read low 0.965 | S. cerevisiae deletion strains, locus YNL250W, strain rad50, active compounds read low 0.928 | S. cerevisiae deletion strains, locus YNL271C, strain bni1, active compounds read low 0.941 | S. cerevisiae deletion strains, locus YNL322C, strain KRE1, active compounds read low 0.939 | S. cerevisiae deletion strains, locus YNR049C, strain mso1, active compounds read low 0.995 | S. cerevisiae deletion strains, locus YNR052C, strain pop2, active compounds read low 0.925 | S. cerevisiae deletion strains, locus YOL012C, strain htz1 0.727 | S. cerevisiae deletion strains, locus YOR001W, strain rrp6, active compounds read low 0.974 | S. cerevisiae deletion strains, locus YOR061W, strain CKA2, active compounds read low 0.912 | S. cerevisiae deletion strains, locus YOR069W, strain VPS5, active compounds read low 0.941 | S. cerevisiae deletion strains, locus YOR070C, strain gyp1, active compounds read low 0.994 | S. cerevisiae deletion strains, locus YOR080W, strain dia2, active compounds read low 0.992 | S. cerevisiae deletion strains, locus YOR083W, strain WHI5, active compounds read low 0.902 | S. cerevisiae deletion strains, locus YOR106W, strain vam3, active compounds read low 0.882 | S. cerevisiae deletion strains, locus YOR136W, strain idh2, active compounds read low 0.927 | S. cerevisiae deletion strains, locus YOR231W, strain MKK1, active compounds read low 1.02 | S. cerevisiae deletion strains, locus YOR265W, strain rbl2, active compounds read low 0.984 | S. cerevisiae deletion strains, locus YOR270C, strain vph1, active compounds read low 0.888 | S. cerevisiae deletion strains, locus YOR316C, strain cot1, active compounds read low 0.943 | S. cerevisiae deletion strains, locus YPL106C, strain sse1, active compounds read low 0.903 | S. cerevisiae deletion strains, locus YPL240C, strain hsp82, active compounds read low 0.946 | S. cerevisiae deletion strains, locus YPL256C, strain CLN2, active compounds read low 0.989 | S. cerevisiae deletion strains, locus YPR141C, strain kar3, active compounds read low 0.932 | S. cerevisiae deletion strains, locus YPR167C, strain met16, active compounds read low 0.926
active: S. cerevisiae deletion strains, locus YKL009W, strain mrt4, active compounds read low 0.865 | S. cerevisiae deletion strains, locus YKL068W, active compounds read low 0.94 | S. cerevisiae deletion strains, locus YKL160W, strain elf1, active compounds read low 0.869 | S. cerevisiae deletion strains, locus YKR001C, strain vps1, active compounds read low 0.82 | S. cerevisiae deletion strains, locus YLR039C, strain RIC1, active compounds read low 0.491 | S. cerevisiae deletion strains, locus YLR262C, strain YPT6 (second series), active compounds read low 0.736 | S. cerevisiae deletion strains, locus YLR268W, strain sec22, active compounds read low 0.766 | S. cerevisiae deletion strains, locus YLR320W, strain mms22, active compounds read low 0.827 | S. cerevisiae deletion strains, locus YLR330W, strain CHS5, active compounds read low 0.838 | S. cerevisiae deletion strains, locus YLR418C, strain cdc73, active compounds read low 0.722 | S. cerevisiae deletion strains, locus YML032C, strain rad52, active compounds read low 0.862 | S. cerevisiae deletion strains, locus YML120C, strain ndi1, active compounds read low 0.893 | S. cerevisiae deletion strains, locus YMR078C, strain ctf18, active compounds read low 0.864 | S. cerevisiae deletion strains, locus YMR205C, strain PFK2, active compounds read low 0.824 | S. cerevisiae deletion strains, locus YMR223W, strain ubp8, active compounds read low 0.881 | S. cerevisiae deletion strains, locus YMR307W, strain GAS1, active compounds read low 0.58 | S. cerevisiae deletion strains, locus YNL071W, strain lat1, active compounds read low 0.571 | S. cerevisiae deletion strains, locus YNL298W, strain CLA4, active compounds read low 0.904 | S. cerevisiae deletion strains, locus YNL307C, strain MCK1, active compounds read low 0.595 | S. cerevisiae deletion strains, locus YNL322C, strain KRE1 (second series), active compounds read low 0.839 | S. cerevisiae deletion strains, locus YOL147C, strain pex11, active compounds read low 0.836 | S. cerevisiae deletion strains, locus YOR144C, strain elg1, active compounds read low 0.894 | S. cerevisiae deletion strains, locus YOR184W, strain ser1, active compounds read low 0.708 | S. cerevisiae deletion strains, locus YOR290C, strain snf2, active compounds read low 0.807 | S. cerevisiae deletion strains, locus YPL051W, strain arl3, active compounds read low 0.87 | S. cerevisiae deletion strains, locus YPL078C, strain atp4, active compounds read low 0.836 | S. cerevisiae deletion strains, locus YPR119W, strain clb2, active compounds read low 0.928 | S. cerevisiae deletion strains, locus YPR163C, strain tif3, active compounds read low 0.694 | S. cerevisiae deletion strains, strain wtn01, active compounds read low 0.846 | S. cerevisiae strains, strain wild type, active compounds read low 0.83
